We go through 6 compounds from ChEMBL document CHEMBL1961873, “Compounds: GSK PKIS; Assays: Nanosyn kinase panel” (2012).

Test [1] concerns the target Death-associated protein kinase 1 (Homo sapiens) (UniProt P53355). The note with it: at 1 µM.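 Note: each value is a mean inhibition figure.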
Test [2] has as its target T1, Serine/threonine-protein kinase DCLK2 (Homo sapiens) (UniProt Q8N568).
T1 sequence (whole entry): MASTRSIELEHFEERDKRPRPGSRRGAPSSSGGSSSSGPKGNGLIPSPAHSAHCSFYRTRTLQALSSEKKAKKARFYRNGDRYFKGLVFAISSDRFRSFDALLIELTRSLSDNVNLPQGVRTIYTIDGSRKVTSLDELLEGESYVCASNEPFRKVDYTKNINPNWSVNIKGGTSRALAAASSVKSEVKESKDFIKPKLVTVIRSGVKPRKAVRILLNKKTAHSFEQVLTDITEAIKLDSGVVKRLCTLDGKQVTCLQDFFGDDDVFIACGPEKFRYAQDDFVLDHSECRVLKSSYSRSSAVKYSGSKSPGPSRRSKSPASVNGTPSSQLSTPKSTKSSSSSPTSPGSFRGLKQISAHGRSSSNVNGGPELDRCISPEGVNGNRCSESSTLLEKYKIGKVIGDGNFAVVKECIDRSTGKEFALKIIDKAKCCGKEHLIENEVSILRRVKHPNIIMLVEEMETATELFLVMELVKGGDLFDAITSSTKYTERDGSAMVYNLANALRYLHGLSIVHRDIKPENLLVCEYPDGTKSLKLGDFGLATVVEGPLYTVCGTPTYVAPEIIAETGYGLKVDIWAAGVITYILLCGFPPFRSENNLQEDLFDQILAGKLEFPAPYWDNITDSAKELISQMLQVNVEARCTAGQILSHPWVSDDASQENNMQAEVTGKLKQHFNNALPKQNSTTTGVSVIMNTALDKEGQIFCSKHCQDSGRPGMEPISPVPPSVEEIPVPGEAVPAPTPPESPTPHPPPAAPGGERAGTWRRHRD
The following applies: at 0.1 µM.

The target in test [3] is T1, Serine/threonine-protein kinase DCLK2 (Homo sapiens). The following applies: at 1 µM.
The target in test [4] is MAP kinase-activated protein kinase 2 (Homo sapiens) (UniProt P49137). The following applies: at 0.1 µM.
MAP kinase-activated protein kinase 2 (Homo sapiens), sequence (P49137 whole entry, looked up): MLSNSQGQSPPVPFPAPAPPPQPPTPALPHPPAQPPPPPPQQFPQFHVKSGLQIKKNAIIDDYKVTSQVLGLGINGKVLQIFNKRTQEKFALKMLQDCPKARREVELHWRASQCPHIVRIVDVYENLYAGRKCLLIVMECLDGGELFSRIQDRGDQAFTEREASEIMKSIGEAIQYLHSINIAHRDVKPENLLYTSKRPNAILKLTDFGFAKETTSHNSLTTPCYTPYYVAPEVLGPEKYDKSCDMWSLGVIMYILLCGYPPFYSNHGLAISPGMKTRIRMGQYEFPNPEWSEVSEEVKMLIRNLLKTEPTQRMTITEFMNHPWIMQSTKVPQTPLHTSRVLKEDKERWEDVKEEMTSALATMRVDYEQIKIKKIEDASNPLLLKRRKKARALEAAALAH
Test [5] has the same target. The note with it: at 1 µM.
Test [6] has as its target MAP kinase-activated protein kinase 3 (Homo sapiens) (UniProt Q16644). The note with it: at 0.1 µM.
The target is the same in test [7]. The note with it: at 1 µM.
Test [8] has as its target Serine/threonine-protein kinase MARK1 (Homo sapiens) (UniProt Q9P0L2). The note with it: at 0.1 µM.
The target is the same in test [9]. The note with it: at 1 µM.
The target in test [10] is MAP/microtubule affinity-regulating kinase 3 (Homo sapiens) (UniProt P27448). The note with it: at 0.1 µM.
Test [11] has the same target. The following applies: at 1 µM.
For test [12], the target named is T2, MAP/microtubule affinity-regulating kinase 4 (Homo sapiens) (UniProt Q96L34).
T2 sequence (whole entry): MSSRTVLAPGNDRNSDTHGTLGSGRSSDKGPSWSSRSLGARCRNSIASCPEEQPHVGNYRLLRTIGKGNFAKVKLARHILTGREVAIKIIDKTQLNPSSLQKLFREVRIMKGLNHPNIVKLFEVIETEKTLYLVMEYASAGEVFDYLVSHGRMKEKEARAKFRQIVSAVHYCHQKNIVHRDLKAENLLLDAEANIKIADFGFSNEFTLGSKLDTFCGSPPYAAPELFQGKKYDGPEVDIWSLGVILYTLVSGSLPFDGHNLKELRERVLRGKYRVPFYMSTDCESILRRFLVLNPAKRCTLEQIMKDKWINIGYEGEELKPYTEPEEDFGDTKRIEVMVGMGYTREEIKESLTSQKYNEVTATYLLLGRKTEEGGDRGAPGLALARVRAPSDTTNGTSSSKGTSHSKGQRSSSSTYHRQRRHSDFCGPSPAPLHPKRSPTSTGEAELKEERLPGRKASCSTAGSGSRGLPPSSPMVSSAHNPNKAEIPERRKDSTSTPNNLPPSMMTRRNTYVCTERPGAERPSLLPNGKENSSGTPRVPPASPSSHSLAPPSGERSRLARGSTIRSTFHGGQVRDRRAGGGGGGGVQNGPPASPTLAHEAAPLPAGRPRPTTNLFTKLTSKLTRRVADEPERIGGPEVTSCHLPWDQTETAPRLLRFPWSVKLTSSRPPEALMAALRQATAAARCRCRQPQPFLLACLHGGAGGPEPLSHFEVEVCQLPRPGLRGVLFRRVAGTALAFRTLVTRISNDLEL
The note with it: at 0.1 µM.

The target in test [13] is T2, MAP/microtubule affinity-regulating kinase 4 (Homo sapiens). The note with it: at 1 µM.
For test [14], the target named is Maternal embryonic leucine zipper kinase (Homo sapiens) (UniProt Q14680). The note with it: at 0.1 µM.
For test [15] the target is unchanged. The following applies: at 1 µM.
For test [16], the target named is MAP kinase-interacting serine/threonine-protein kinase 1 (Homo sapiens) (UniProt Q9BUB5). The following applies: at 0.1 µM.
MAP kinase-interacting serine/threonine-protein kinase 1 (Homo sapiens), sequence (Q9BUB5 whole entry, looked up): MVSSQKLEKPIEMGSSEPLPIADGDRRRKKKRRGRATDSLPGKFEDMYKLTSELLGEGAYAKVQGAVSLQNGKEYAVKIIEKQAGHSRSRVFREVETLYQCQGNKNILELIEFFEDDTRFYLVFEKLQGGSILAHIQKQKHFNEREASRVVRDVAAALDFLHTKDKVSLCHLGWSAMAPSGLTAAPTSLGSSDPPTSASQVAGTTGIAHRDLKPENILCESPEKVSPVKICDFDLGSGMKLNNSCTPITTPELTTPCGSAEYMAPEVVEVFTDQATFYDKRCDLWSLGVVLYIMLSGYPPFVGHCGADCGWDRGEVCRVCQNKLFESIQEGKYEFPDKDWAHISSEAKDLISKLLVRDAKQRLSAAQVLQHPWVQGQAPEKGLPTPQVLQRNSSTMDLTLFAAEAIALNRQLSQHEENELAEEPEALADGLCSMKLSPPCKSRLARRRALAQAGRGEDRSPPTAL
Test [17] has the same target. The following applies: at 1 µM.
The target in test [18] is MAP kinase-interacting serine/threonine-protein kinase 2 (Homo sapiens) (UniProt Q9HBH9). The note with it: at 0.1 µM.
MAP kinase-interacting serine/threonine-protein kinase 2 (Homo sapiens), sequence (Q9HBH9 whole entry, looked up): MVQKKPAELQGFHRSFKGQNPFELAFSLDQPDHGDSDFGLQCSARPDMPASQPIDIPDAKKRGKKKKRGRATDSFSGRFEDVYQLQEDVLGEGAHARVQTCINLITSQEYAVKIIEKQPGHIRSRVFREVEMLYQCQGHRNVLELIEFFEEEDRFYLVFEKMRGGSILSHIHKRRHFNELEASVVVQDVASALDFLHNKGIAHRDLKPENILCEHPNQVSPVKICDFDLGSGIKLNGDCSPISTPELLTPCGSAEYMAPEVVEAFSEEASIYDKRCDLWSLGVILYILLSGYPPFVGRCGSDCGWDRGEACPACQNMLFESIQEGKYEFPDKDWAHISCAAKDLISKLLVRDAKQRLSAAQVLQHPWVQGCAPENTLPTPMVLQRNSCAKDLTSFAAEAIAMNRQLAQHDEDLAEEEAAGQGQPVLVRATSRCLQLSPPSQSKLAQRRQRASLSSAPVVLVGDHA
The target is the same in test [19]. The following applies: at 1 µM.
The target of test [20] is Serine/threonine-protein kinase MARK2 (Homo sapiens) (UniProt Q7KZI7). The note with it: at 0.1 µM.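 Note: mean percent inhibition of PAR-1Balpha kinase activity, reported from the GSK PKIS screen.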
Serine/threonine-protein kinase MARK2 (Homo sapiens), sequence (Q7KZI7 whole entry): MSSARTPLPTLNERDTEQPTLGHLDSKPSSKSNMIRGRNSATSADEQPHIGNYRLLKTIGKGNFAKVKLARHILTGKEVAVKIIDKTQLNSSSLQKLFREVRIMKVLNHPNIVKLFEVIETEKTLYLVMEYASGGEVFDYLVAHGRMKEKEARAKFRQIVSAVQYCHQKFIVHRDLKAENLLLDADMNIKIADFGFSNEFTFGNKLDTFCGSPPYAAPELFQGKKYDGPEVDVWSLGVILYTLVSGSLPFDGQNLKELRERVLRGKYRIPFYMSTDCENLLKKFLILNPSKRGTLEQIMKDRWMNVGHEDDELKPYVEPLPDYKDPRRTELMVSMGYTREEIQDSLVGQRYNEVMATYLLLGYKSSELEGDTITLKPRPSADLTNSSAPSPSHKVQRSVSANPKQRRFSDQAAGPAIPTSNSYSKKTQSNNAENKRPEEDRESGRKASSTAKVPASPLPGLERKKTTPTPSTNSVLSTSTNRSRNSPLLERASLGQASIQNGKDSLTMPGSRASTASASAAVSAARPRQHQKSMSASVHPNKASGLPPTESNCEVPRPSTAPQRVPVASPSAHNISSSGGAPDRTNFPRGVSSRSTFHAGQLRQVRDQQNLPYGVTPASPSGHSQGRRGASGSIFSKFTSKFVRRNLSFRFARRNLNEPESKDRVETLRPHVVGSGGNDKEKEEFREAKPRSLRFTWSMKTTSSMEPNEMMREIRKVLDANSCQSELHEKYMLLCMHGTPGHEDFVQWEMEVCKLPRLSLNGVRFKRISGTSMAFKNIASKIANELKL

MAP kinase-activated protein kinase 3 (Homo sapiens), sequence (Q16644 whole entry, looked up): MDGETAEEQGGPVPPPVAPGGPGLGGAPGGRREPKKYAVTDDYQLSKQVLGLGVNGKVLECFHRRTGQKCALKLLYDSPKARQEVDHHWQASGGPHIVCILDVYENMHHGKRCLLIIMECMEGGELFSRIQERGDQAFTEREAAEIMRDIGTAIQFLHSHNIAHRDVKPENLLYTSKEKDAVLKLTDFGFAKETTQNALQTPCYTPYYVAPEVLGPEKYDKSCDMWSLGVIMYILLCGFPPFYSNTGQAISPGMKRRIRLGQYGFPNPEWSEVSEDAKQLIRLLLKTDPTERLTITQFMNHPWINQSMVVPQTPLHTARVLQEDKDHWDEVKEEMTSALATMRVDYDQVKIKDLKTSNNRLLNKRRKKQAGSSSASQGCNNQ
Death-associated protein kinase 1 (Homo sapiens), sequence (P53355 whole entry, looked up): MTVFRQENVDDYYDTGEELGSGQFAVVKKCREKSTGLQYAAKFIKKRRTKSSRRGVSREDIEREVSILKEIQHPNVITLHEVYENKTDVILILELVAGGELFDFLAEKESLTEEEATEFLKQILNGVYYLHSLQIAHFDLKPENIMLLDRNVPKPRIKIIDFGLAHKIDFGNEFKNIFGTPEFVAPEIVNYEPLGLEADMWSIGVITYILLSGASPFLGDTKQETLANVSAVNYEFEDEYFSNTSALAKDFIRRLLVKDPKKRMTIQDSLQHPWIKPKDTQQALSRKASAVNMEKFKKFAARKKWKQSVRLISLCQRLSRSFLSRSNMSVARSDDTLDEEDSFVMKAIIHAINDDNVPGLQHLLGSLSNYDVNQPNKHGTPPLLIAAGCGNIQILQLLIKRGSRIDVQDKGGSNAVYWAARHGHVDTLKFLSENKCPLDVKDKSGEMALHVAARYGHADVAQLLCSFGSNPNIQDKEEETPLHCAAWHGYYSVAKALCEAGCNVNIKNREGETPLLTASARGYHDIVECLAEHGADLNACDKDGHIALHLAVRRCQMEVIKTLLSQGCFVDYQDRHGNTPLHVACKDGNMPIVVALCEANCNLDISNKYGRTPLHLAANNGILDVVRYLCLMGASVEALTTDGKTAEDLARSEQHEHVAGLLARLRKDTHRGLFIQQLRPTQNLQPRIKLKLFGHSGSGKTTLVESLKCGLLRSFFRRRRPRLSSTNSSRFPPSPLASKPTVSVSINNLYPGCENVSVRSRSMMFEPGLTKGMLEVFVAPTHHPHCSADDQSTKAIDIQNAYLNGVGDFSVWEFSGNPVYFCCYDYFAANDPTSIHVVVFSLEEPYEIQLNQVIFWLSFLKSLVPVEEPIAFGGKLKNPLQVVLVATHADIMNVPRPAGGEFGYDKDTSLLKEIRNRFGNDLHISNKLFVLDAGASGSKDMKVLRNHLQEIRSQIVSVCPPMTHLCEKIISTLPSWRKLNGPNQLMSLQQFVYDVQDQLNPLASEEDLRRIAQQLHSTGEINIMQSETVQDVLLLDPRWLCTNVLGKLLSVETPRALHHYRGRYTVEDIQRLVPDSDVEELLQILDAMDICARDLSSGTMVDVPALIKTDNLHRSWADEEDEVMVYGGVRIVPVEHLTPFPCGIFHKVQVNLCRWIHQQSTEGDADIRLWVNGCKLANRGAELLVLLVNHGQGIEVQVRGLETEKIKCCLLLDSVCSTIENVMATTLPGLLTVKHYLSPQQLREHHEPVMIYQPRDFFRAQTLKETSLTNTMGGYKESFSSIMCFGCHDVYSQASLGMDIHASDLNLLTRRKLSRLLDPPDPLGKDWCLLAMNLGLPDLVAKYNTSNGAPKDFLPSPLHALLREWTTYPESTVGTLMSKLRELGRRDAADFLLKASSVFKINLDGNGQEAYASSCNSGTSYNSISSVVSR
Serine/threonine-protein kinase MARK1 (Homo sapiens), sequence (Q9P0L2 whole entry, looked up): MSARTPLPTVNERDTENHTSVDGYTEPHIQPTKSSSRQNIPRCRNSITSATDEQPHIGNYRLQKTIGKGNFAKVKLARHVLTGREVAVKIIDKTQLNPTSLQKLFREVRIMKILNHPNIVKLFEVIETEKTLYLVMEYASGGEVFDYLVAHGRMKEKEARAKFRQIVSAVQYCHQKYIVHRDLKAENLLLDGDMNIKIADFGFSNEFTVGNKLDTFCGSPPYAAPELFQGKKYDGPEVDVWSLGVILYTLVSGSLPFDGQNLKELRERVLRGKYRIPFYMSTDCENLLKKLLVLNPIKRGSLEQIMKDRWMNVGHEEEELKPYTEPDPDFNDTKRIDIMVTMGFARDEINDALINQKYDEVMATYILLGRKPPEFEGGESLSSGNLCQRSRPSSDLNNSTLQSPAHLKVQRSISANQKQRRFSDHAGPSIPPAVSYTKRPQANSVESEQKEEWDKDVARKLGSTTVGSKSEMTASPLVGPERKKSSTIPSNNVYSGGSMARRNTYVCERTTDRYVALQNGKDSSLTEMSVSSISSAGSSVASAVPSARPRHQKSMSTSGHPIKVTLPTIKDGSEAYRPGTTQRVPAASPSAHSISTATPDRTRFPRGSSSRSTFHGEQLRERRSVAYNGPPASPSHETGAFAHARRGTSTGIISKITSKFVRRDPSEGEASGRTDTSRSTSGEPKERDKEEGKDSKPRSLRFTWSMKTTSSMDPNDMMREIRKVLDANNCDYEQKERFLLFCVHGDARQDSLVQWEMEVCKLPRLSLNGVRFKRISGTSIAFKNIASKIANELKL

Broadly, the inhibition is the change of the read-out against control, counted positive when it falls. Consider `Cc1nnc(-c2ccc(C)c(-c3ccc(C(=O)NCc4ccc(Cl)cc4)cc3)c2)o1`, for which the inhibition was 1.9% in test [1]; -1.39% in [2]; -8.11% in test [3]; 1.41% in test [4]; 0.78% in [5]; 5.02% in test [6]. Also, the inhibition is 15.7% in test [7]; 2.82% in [8]; 4.92% in [9]; 0.14% in test [10]; -1.1% in test [11]; 2.02% in [12]. Besides, the inhibition came to 1.96% in [13]; 4.87% in [14]; 5.52% in test [15]; 2.03% in test [16]; 6.45% in [17]; 0.86% in test [18]. For the same compound, the inhibition was found to be 1.57% in test [19] and 1.6% in test [20].

As for `Fc1ccc(-c2c(-c3ccncc3)nc3n2CCS3)cc1`, the inhibition was -1.77% in [1]; -5.23% in test [2]; -4.37% in test [3]; 0.4% in [4]; 0.36% in test [5]; 1.43% in test [6]. Also, the inhibition turned out to be 1.3% in test [7]; 2.07% in test [8]; 3.24% in [9]; 1.44% in test [10]; 11.9% in test [11]; 1.3% in test [12]. The inhibition is 2.25% in [13]; 4.24% in [14]; 7.4% in test [15]; 0.84% in test [16]; 8.91% in test [17]; 0.34% in test [18]. Further, the inhibition stood at 6.79% in test [19] and 1.04% in [20].

Consider `NS(=O)(=O)c1ccc(N/N=C2\C(=O)Nc3ccc(-c4cnco4)cc32)cc1`, for which the inhibition in test [1] is -3.71%; in test [2], -5.27%; in test [3], -2.47%; in [4], -0.59%; in test [5] it was 0.18%; in [6], -0.18%. Also, the inhibition in test [7] is -0.48%; in [8], 2.3%; in [9], 15.6%; in test [10] it was 2.61%; in test [11], 17.4%; in test [12], 4.35%. Further, the inhibition in test [13] amounted to 26.1%; in test [14], 5.8%; in test [15], 32.9%; in test [16] it was 1.41%; in test [17], 7.87%; in [18] it was 2.14%. In addition, the inhibition in test [19] amounted to 8.88%; in [20] it was 1.73%.

Turning to `c1ccc(Oc2ccc(Nc3ncc(-c4ccccc4)o3)cc2)cc1`, the inhibition in test [1] is 0.04%; in test [2], 0.28%; in test [3] it was -1.82%; in test [4], 0.81%; in [5] it was 0.09%; in test [6], 1.72%. In addition, the inhibition is 1.73% in [7]; 1.66% in test [8]; 0.44% in test [9]; -0.01% in test [10]; -0.43% in test [11]; -0.01% in [12]. Further, the inhibition in test [13] came out at 0.55%; in [14] it was 2.47%; in test [15] it was 2.86%; in test [16], 1.08%; in test [17] it was 4.15%; in test [18], 0.86%. The inhibition is 2.44% in [19] and -0.89% in [20].

With `Fc1ccc(-c2ncn(C3CCNCC3)c2-c2ccnc(Oc3ccc4c(c3)OCO4)n2)cc1`, the inhibition was -4.62% in [1]; 2.01% in test [2]; 2.26% in test [3]; 0% in test [4]; -0.67% in test [5]; 29.6% in test [6]. Further, the inhibition is 31.2% in test [7]; 2.98% in [8]; 5.01% in test [9]; 3.59% in test [10]; 5.12% in test [11]; 2.61% in [12]. For the same compound, the inhibition is 3.33% in test [13]; 6.04% in [14]; 6.41% in test [15]; 4.52% in [16]; 7.62% in [17]; 1.84% in [18]. Besides, the inhibition in test [19] is 6.88%; in [20], 0.67%.

With `CS(=O)(=O)CCNCc1cc(-c2cc3c(Nc4ccc(OCc5cccc(F)c5)c(Cl)c4)ncnc3s2)cs1`, the inhibition in [1] is -0.04%; in test [2], 0.09%; in test [3], 1.12%; in [4], 2.75%; in [5], 3.42%; in test [6], 3.37%. Moreover, the inhibition in [7] was 4.64%; in test [8] it was -0.03%; in [9] it was 3.02%; in test [10], 0.84%; in test [11] it was 3.64%; in [12] it was 1.63%. For the same compound, the inhibition in test [13] amounted to 1.6%; in test [14] it was 5.46%; in test [15], 10.5%; in test [16], 2.78%; in test [17], 7.91%; in test [18], 1.16%. The values for the inhibition in [19] and in test [20] were 7.96% and -0.51%, respectively.
